# Results published in paper PMC13494018.
# B1: design_608_fd41b8f9-4da9-4c78-93ec-aaa316ed4933_1455_dldesign_0_cycle1_af2pred (protein)
# chain: HMSELTKKTSDVISEAVKTSREAVKEAEKKDPALGEKLKEFYTKALLDAQDGDPFKGATELLKKAKADLAAVKAS
# B2: design_608_fd41b8f9-4da9-4c78-93ec-aaa316ed4933_2179_dldesign_0_cycle1_af2pred (protein)
# chain: MKEEEAKKAIEEAKKAIKEAREVGKELAKKDPSKKAFVDEAAKKLHELREKLAEAESLLKKDPEKAKKLAEEVKKKAKEIKKELEKA
# B3: design_608_fd41b8f9-4da9-4c78-93ec-aaa316ed4933_2496_dldesign_0_cycle1_af2pred (protein)
# chain: EEEVREEAERIRERAKEIAEKAKKLAEEAEKDPSKAKEAEEKSRKLAEELRELGERARELGDEEAARAAAEAAAVAHEARAEAYAIAN
# B4: design_608_fd41b8f9-4da9-4c78-93ec-aaa316ed4933_1719_dldesign_0_cycle1_af2pred (protein)
# chain: DGYEKGKAVAERFKEDAEKIGNTEAAAEGLELLAEQWKAYAEKNTPEEAKEANKAAKEFKEEAKKYKEKAKA
# B5: design_608_fd41b8f9-4da9-4c78-93ec-aaa316ed4933_2157_dldesign_0_cycle1_af2pred (protein)
# chain: SELEEEIKKLAKELNEAIMKLADLASPEETREAAKKALEAKKLAKEDPEKGLEKLKEALKETKKLLEKAEKEN
# B6: design_609_7ee6ce64-4629-41e8-bcb4-ba0da017284d_97_dldesign_0_cycle1_af2pred (protein)
# chain: NKLEEAKKAVKKLKELAKKAKEVAKDLKKTEELVKKAEEEYKKAIKLAREAAKEGDEETKKEAKKLAEEAHEAYNEALLALVKARE
# B7: design_609_7ee6ce64-4629-41e8-bcb4-ba0da017284d_81_dldesign_0_cycle1_af2pred (protein)
# chain: SKALADALRAAQRALRALGRRAAALDPALAAEVTAALFAVYDQSTAEAAKAAADAAVAAATARIAALEAAA
# B8: design_608_fd41b8f9-4da9-4c78-93ec-aaa316ed4933_1401_dldesign_0_cycle1_af2pred (protein)
# chain: MEEEAKKYVEYTKKKAEEAKKNAKKAKEAGASQEAIQLFIDAAQYYLLAASAAENSPKYLPYAKEETKKGEELLKKGKKLFEEE
# B9: design_608_fd41b8f9-4da9-4c78-93ec-aaa316ed4933_1545_dldesign_0_cycle1_af2pred (protein)
# chain: GSSVHKELADKLKKAIEEGEAAAKAGDVEKGKQIYADALGEVLGYPEASRQKLLDLPAKEGYEKAKKLLTNAYDGLSSLAKK
# B10: design_608_fd41b8f9-4da9-4c78-93ec-aaa316ed4933_2208_dldesign_0_cycle1_af2pred (protein)
# chain: AAAAAAKAKALADAAKKAAKEYVKYAKEEDPEKGRKLLYEDMKKAYALAKADPALAPAAKEIAKIAQEAFQEIADIIGEKK
# B11: design_608_fd41b8f9-4da9-4c78-93ec-aaa316ed4933_1483_dldesign_0_cycle1_af2pred (protein)
# chain: METKRLSEAHRIAVRAAQAAGAAATTAAEKAAIAAAKFQAVDSDPEELIAILRATGAAFPKQAPHFDAAVAEIEKAIEEY
# B12: design_608_fd41b8f9-4da9-4c78-93ec-aaa316ed4933_2418_dldesign_0_cycle1_af2pred (protein)
# chain: NKLLKEAIEALKKGIEAAKKGDLMEAQAYFTEARFYAEKYAKENPEYKEKAEKAAELAKEAIKTNGTPEAIKLAEEARKLLEEI
# B13: design_608_fd41b8f9-4da9-4c78-93ec-aaa316ed4933_2353_dldesign_0_cycle1_af2pred (protein)
# chain: SNKEEADLLRELARAAKAAGAALAALAAADPSEAARAAALKAEFSQALFDAADGKLNEAEIKAIIARMEAVAAAA
# B14: design_608_fd41b8f9-4da9-4c78-93ec-aaa316ed4933_1756_dldesign_0_cycle1_af2pred (protein)
# chain: AQKAVAEAAQAALIAKSAADVSKNIDAETLEEIAKEAKKAAEKAEKEAPEAKEVIEPAKKEAEKLEKIAKEKKA
# B15: design_608_fd41b8f9-4da9-4c78-93ec-aaa316ed4933_2397_dldesign_0_cycle1_af2pred (protein)
# chain: RDKLLMYVAAVRGAARIAKDDPEKGKEALEIETEELVEVMAKASEEEAAEAKELAVAAAAEVDPEIAEWVRKFIEEKLKEKR
# B16: design_608_fd41b8f9-4da9-4c78-93ec-aaa316ed4933_1393_dldesign_0_cycle1_af2pred (protein)
# chain: STVEEALAAAKKNIAAAKAAAAAGDFAAAAAALHEARENVSVIYANDKEKGEELRKEVTAVRAEIRAKEEAA
# B17: design_609_7ee6ce64-4629-41e8-bcb4-ba0da017284d_21_dldesign_0_cycle1_af2pred (protein)
# chain: SLEEELNKKKTEELIEEGIKALKEYAEKGKLEEGKAIASKKVQEAFDLGYEEGREAARKVREAYDKLAKEIEKKKA
# B18: design_608_fd41b8f9-4da9-4c78-93ec-aaa316ed4933_1996_dldesign_0_cycle1_af2pred (protein)
# chain: AEKAKELREQAEKLREEARKYAEYAPPEVVHELYQAAAESISYFNLAEKGEATEEQIKEGEEAFKKLKELTEEIKERAKKAEEEA
# B19: design_608_fd41b8f9-4da9-4c78-93ec-aaa316ed4933_1151_dldesign_0_cycle1_af2pred (protein)
# chain: SMAEEEKKEKEKKKAETLALNAKGLEAIDKGDFTTAAKLYEKAAEVAPTEELKKRAEKGAKAMKKLEKAAKE
# B20: design_608_fd41b8f9-4da9-4c78-93ec-aaa316ed4933_2202_dldesign_0_cycle1_af2pred (protein)
# chain: DEYLKEAEKVYKETKKVIEEAKKKEKEEALKEIAKATQEATMKLTELAAEAAREGDKETAEKIRELRRELIEYATKVAEEVKAK
# B21: design_608_fd41b8f9-4da9-4c78-93ec-aaa316ed4933_1306_dldesign_0_cycle1_af2pred (protein)
# chain: GKEEAEKILKEAKAKLDALAKENPALAPLAAEAKERIEKKYKKAIEADEKDPKQGKAAAEALKEFAKNAVAAVEKKK
# B22: design_608_fd41b8f9-4da9-4c78-93ec-aaa316ed4933_1810_dldesign_0_cycle1_af2pred (protein)
# chain: MEELKKVVEETKEYAKKLIESDGFSLVGKSAYEAAEKALKEGNLEKAKEIYEKTKKMYERAEEYEKLAEEREKKYL
# B23: design_608_fd41b8f9-4da9-4c78-93ec-aaa316ed4933_1103_dldesign_0_cycle1_af2pred (protein)
# chain: SPQAAADALRAAQRLLREAGARAEAAGAQEAADLLRQASFALAGTGADEALALIDAAAAAYPEVAPLLDEARAAARAYGELLN
# B24: design_609_7ee6ce64-4629-41e8-bcb4-ba0da017284d_91_dldesign_0_cycle1_af2pred (protein)
# chain: SDLENNKKALQYAEAAAEAAEFGSLKAAQGLLKKAAELATDEETKKLLLEAAEKEDLKELLKLAKEAAKKLKKNVE
# B25: design_608_fd41b8f9-4da9-4c78-93ec-aaa316ed4933_1798_dldesign_0_cycle1_af2pred (protein)
# chain: NEAIKEAEKAAKEAKEAYKKAGEVSGETEKAERMIKRVEELLEAGKKDPSKAEKYKAQIEALRDHAKEVLKKAEAKKKA
# B26: design_608_fd41b8f9-4da9-4c78-93ec-aaa316ed4933_1790_dldesign_0_cycle1_af2pred (protein)
# chain: MEFIKEVSKKVHDTRFYLDSVALKASEEDRKKLEEMRKEVGELMLKAQKAYKEDPEEGKKLAEEALKKAEEAYKYAKSIEE
# B27: design_608_fd41b8f9-4da9-4c78-93ec-aaa316ed4933_1350_dldesign_0_cycle1_af2pred (protein)
# chain: SEAYKEFHEALQYATDAGYEYAKNPEEGKKELAKAEEHLKKAEELADPETAAKMREIYERRLAREKERAERLKKERN
# B28: design_608_fd41b8f9-4da9-4c78-93ec-aaa316ed4933_1451_dldesign_0_cycle1_af2pred (protein)
# chain: GSAAAAAAAAAAAIQAQQDKAMEYADEIYEKISKEVGKSTGIKVASDAFSYAMKTDFETGKKYGEEKEIKVIKEAKKK
# B29: design_608_fd41b8f9-4da9-4c78-93ec-aaa316ed4933_2334_dldesign_0_cycle1_af2pred (protein)
# chain: MTPEEKQEMVKQAVELVKNAKGAFDALEAADLIIEAYEKDPEAGKQAIEAAKAEAEKKIKENPLLGKTALRMIENAEIAMKNLE
# B30: design_608_fd41b8f9-4da9-4c78-93ec-aaa316ed4933_2243_dldesign_0_cycle1_af2pred (protein)
# chain: DEAKKEAAKAAQKAYEAIAEAEQAIRSGNAEELKKAAEEAKKAAKEAEKAAKKSKDKEVKEELKRVAKKAKEAAKKAKEAAKKLEA
# B31: design_608_fd41b8f9-4da9-4c78-93ec-aaa316ed4933_2434_dldesign_0_cycle1_af2pred (protein)
# chain: AAEEAIKKAKKIVEEAVKIMEEAGKKNPEYKEEFEKKNKKIKELLKEAEKLVKEGKKEEGIKTAVKAAHEAREAKAEAEWILRRN
# B32: design_608_fd41b8f9-4da9-4c78-93ec-aaa316ed4933_1906_dldesign_0_cycle1_af2pred (protein)
# chain: DVKKEAEKLRDKGKERAKRRLEDAKKISPQYAEAAYEALEQASKNAKKLAEKYPEAKEIYEELAKYFEEQAKKAKEIAE
# B33: design_608_fd41b8f9-4da9-4c78-93ec-aaa316ed4933_1100_dldesign_0_cycle1_af2pred (protein)
# chain: ELAKEIEKFAEEAKERAKKGNPEEAREAYREFREKAKKIAEEDPSVAELASKKAAEVAEVAAEAIYKKLKE
# B34: design_608_fd41b8f9-4da9-4c78-93ec-aaa316ed4933_1632_dldesign_0_cycle1_af2pred (protein)
# chain: EAEKKFKEAKKLASEAAEKLATLAAEAAFKGKEELAKEAREALKKLREKGKEAEKLYKEDPEKAAKVLKKAAEEALKKAEKLEKEL
# B35: design_608_fd41b8f9-4da9-4c78-93ec-aaa316ed4933_1926_dldesign_0_cycle1_af2pred (protein)
# chain: DAEEEAKKLKEEAEKKLKEIKQMAKDGTATVEEIEKERKEGIEALKKAAKLVPEKKEEYAKLAEEIVEAYSDAYYESLKKERE
# B36: design_608_fd41b8f9-4da9-4c78-93ec-aaa316ed4933_1539_dldesign_0_cycle1_af2pred (protein)
# chain: SKRKEAARIAAEIVRRGHRIGAALARTIGPAAGAATEATLEELADLALEDPEKGRELGEAAVAAAEAAIAAARAA
# B37: design_608_fd41b8f9-4da9-4c78-93ec-aaa316ed4933_2275_dldesign_0_cycle1_af2pred (protein)
# chain: MEKVKEEAEKLREEAEKAAKAGDVKAVSEAAHKLAELAAEAERESEEAGKVAREALRELREEAKAALAKRAAAAAA
# B38: design_608_fd41b8f9-4da9-4c78-93ec-aaa316ed4933_2160_dldesign_0_cycle1_af2pred (protein)
# chain: MEEKAKKYLEAAKKAKKYAEYAAKIDKEAAEKAKEAAKLLEEAAKLYLEGADEEEIEKASKKAAEKLGEARFEYNVVKQKEKRK
# Biological target: VTCN1, Q7Z7D3
# Sequence (Q7Z7D3 whole entry): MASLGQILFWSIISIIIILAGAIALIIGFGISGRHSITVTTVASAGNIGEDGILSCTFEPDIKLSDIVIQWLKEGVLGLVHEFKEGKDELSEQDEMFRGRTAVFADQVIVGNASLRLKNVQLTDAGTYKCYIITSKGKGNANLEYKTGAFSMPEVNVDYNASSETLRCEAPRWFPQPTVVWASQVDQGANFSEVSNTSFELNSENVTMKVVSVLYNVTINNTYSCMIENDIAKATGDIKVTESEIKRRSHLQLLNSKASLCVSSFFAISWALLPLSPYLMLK
row,Binder,binding in a display sort
1,B1,not found (inactive)
2,B2,not found (inactive)
3,B3,not found (inactive)
4,B4,not found (inactive)
5,B5,not found (inactive)
6,B6,not found (inactive)
7,B7,not found (inactive)
8,B8,not found (inactive)
9,B9,not found (inactive)
10,B10,not found (inactive)
11,B11,not found (inactive)
12,B12,not found (inactive)
13,B13,not found (inactive)
14,B14,not found (inactive)
15,B15,not found (inactive)
16,B16,not found (inactive)
17,B17,not found (inactive)
18,B18,not found (inactive)
19,B19,not found (inactive)

row,Binder,binding in a display sort
1,B20,not found (inactive)
2,B21,not found (inactive)
3,B22,not found (inactive)
4,B23,not found (inactive)
5,B24,not found (inactive)
6,B25,not found (inactive)
7,B26,not found (inactive)
8,B27,not found (inactive)
9,B28,not found (inactive)
10,B29,not found (inactive)
11,B30,not found (inactive)
12,B31,not found (inactive)
13,B32,not found (inactive)
14,B33,not found (inactive)
15,B34,not found (inactive)
16,B35,not found (inactive)
17,B36,not found (inactive)
18,B37,not found (inactive)
19,B38,not found (inactive)
